# Results as given in PubChem BioAssay AID504339 (National Center for Advancing Translational Sciences (NCATS), 2011).
# Out of some 390,000 compounds screened, about 17,000 (4.4%) were called active. Inconclusive results (about 8%) are left out. Calls follow the shape of the dose curve; as a rule, active = well fitted inhibition curve with a large enough effect; inconclusive = small, poorly fitted or top-dose-only effect; inactive = no such curve, though single readings can be large or run the other way. The list comes from a sample in which actives are over-represented; it also holds similar structures and randomly drawn compounds.
# Target: Lysine-specific demethylase 4A (Homo sapiens) (UniProt O75164)
# Assay: qHTS Assay for Inhibitors of JMJD2A-Tudor Domain; also: nearly all actives have a fitted effect of over 50% in size
# Conditions: AlphaScreen JMJD2A-Tudor / H3K4me3 peptide binding; series mostly up to 114 µM; activity change, negative = inhibition: at the top concentration
# % is scaled to controls: 0 for no effect and ±100 for the full control effect; potency is read from the fitted curve at half-maximal effect.
# Lysine-specific demethylase 4A (Homo sapiens), sequence (O75164 whole entry, looked up, the tested form may be a part): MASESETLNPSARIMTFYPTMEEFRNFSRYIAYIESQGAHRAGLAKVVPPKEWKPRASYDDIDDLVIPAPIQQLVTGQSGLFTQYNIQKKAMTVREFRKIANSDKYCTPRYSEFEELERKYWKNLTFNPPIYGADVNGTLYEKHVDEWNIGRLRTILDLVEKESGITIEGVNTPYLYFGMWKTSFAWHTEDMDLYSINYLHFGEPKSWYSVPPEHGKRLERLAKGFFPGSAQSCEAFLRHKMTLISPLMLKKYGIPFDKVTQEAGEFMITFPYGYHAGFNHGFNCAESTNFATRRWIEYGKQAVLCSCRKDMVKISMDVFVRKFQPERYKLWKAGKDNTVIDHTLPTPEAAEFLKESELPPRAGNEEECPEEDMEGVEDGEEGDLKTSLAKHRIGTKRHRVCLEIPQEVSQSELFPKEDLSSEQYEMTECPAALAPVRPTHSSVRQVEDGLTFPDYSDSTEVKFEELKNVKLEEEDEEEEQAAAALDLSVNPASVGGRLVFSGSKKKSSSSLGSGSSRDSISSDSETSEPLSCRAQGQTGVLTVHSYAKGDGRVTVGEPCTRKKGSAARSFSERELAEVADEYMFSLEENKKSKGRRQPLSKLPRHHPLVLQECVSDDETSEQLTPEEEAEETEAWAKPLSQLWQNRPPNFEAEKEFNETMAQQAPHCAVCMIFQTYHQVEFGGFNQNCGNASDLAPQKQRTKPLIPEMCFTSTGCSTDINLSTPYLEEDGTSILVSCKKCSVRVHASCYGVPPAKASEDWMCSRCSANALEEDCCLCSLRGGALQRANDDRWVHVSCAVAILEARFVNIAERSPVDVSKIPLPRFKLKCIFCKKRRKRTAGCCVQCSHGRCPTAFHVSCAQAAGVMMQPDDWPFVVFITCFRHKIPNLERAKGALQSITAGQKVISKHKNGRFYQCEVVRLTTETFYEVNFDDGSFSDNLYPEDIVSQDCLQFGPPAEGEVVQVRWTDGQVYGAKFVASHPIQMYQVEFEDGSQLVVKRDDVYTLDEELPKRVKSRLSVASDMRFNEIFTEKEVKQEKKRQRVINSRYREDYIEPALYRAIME
SMILES,"activity change, negative = inhibition",Potency
COc1cccc(CNC(=O)Cn2ncn3c(cc4ccccc43)c2=O)c1,-13.5% (inactive),
COc1ccc(Cn2c(=S)[nH]c3cc(C(=O)NCCCN4CCOCC4)ccc3c2=O)cc1,-18.9% (inactive),
CCCCN(C)CCC(=O)Nc1ccc(Cl)cc1,11% [at 57.1 µM] (inactive),
O=S(=O)(NCC(c1ccco1)N1CCOCC1)c1cc(F)ccc1F (centres undefined),-8.77% (inactive),
COc1ccc(C(=O)Nc2nonc2-c2ccc(OC)c(OC)c2)cc1Cl,-15.1% (inactive),
CCc1nn(CCCC(=O)NCc2ccccc2OC)c(=O)c2cc3occc3n12,4.03% (inactive),
Cc1ccc(Cn2c(=O)n(-c3ccc(C)cc3)c(=O)c3c2c2cc(C)ccc2n3C)cc1,-17.2% (inactive),
Cc1c(NC(=S)Nc2ccccc2)c(=O)n(-c2ccccc2)n1C,6.69% (inactive),
CCCn1c(NC(=O)C23CC4CC(CC(O)(C4)C2)C3)nc2ccccc21,-14.9% (inactive),
Cc1ccc(-n2c(N)c(C(=O)N3CCOCC3)sc2=S)c(C)c1,,35.5 µM (active)
COc1ccc(-c2c(C)nn3c(N4CCC(C(=O)NCCC(C)C)CC4)cc(C)nc23)cc1OC,0.337% (inactive),
Cc1ccc(-n2ccc(=O)c(C(=O)O)n2)cc1,-20.1% (inactive),
COc1cc(/C=C/C(=O)N2c3ccccc3Sc3ccc(C(F)(F)F)cc32)cc(OC)c1OC,-19.3% (inactive),
O=C(Cc1ccccc1)NNC(=O)C1CCN(c2ncccn2)CC1,2.84% (inactive),
COC(=O)C1=C(C)NC2=C(C(=O)c3ccccc32)C1c1ccc(-c2ccc(C(=O)O)cc2)o1 (centres undefined),-17.6% [at 11.4 µM] (inactive),
O=C(CCCCCn1c(=O)[nH]c2ccccc2c1=O)NCCc1c[nH]c2ccccc12,-25.3% (inactive),
CN(C)C(=O)CSc1n[nH]c(-c2ccco2)n1,-8.42% (inactive),
Cc1ccc(-c2nc3ccccn3c2Nc2c(C)cccc2C)o1,,50.1 µM (active)
CCn1c(SCC(=O)c2ccc3ccccc3c2)nnc1-c1cccs1,,79.4 µM (active)
CC1(C)N=C(SCc2ccccc2Cl)c2ccccc2N1,185% (inactive),
COc1ccc(C(=O)/C=C/Nc2ccccn2)cc1,1.84% (inactive),
O=C1CSC(=S)N1c1ccc(O)cc1,-1.99% (inactive),
CC(C)Sc1nc(N)nc2c1ncn2C1OC(CO)C(O)C1O (centres undefined),-8.97% (inactive),
O=C(CCSCc1ccccc1F)N1CCN(c2ccc(Cl)cc2)CC1,-19% (inactive),
CCC(=O)N1CCc2cc(Br)cc(S(=O)(=O)Nc3ccc(C)cc3C)c21,-6.73% (inactive),
C#CCOCCOCCOCCNc1nc(N2CCN(C(=O)[C@H](Cc3ccc(O)cc3)n3cc(C(N)CC(C)C)nn3)CC2)nc(N2CCN(C(=O)[C@H](CCC(=O)O)n3cc(C(N)[C@H](C)CC)nn3)CC2)n1 (some centres undefined),,44.7 µM (active)

SMILES,"activity change, negative = inhibition",Potency
CC1CC(C)CN(C/C=C/c2ccccc2[N+](=O)[O-])C1 (centres undefined),-24.5% (inactive),
COc1ccc(Cl)cc1NC(=O)C(C)Sc1nc2c(c(=O)[nH]1)CCCC2 (centres undefined),-10.9% (inactive),
C=CCO/N=C/C1=C(O)C(C(=O)OC)C(C)(C)CC1=O (centres undefined),,79.4 µM (active)
CCCCC(CC(C)O)c1n[nH]c(=S)n1-c1ccccc1 (centres undefined),,28.2 µM (active)
COc1cccc(C(=O)Nc2ccc3oc(-c4ccc5ccccc5c4)nc3c2)c1,-27.5% (inactive),
COC(=O)c1ccc(OC)c(Cn2c(=O)n(Cc3ccccc3)c(=O)c3c2c2cc(OC)ccc2n3C)c1,-11.3% (inactive),
COc1ccccc1OCCCCCCN1CCN(C)CC1,-32.2% (inactive),
CCOC(=O)CN1C(C(=O)c2ccccc2)=C(OC(=O)C(C)(C)C)c2ccccc2S1(=O)=O,-18.2% (inactive),
COC(=O)CN1C(=O)C(O)=C(C(C)=O)C1c1ccc([N+](=O)[O-])cc1 (centres undefined),,31.6 µM (active)
Cc1ccc(C)c(N2CCN(c3ccc4cc(S(=O)(=O)N5CCC(C)CC5)ccc4n3)CC2)c1,15.9% (inactive),
CC(C)(C)OC(=O)N1CCC(c2c(C(=O)NCc3ccccn3)cnn2-c2ccc(F)cc2)CC1,-5.83% (inactive),
C=CCn1c(C23CC4CC(CC(C4)C2)C3)n[nH]c1=S,,11.2 µM (active)
Cc1cccc(C)c1NC(=O)CSc1nc2c([nH]1)c(=O)n(C)c(=O)n2C,-7.04% (inactive),
CCN1C(=O)[C@@H]2[C@@H](c3ccc(-c4ccc(OC)cc4)c(OC)c3)N3CCC[C@@]3(C(=O)OC)[C@@H]2C1=O,-26.4% (inactive),
CCOC(=O)C1CCN(C(c2ccc(F)cc2)c2sc3nc(-c4ccco4)nn3c2O)CC1 (centres undefined),0% (inactive),
Nc1ccc2nc3c(=O)[nH]c(=S)[nH]c3nc2c1,,2.51 µM (active)
O=C(COC(=O)c1ccccc1)c1ccc2c(c1)OCCO2,2.03% (inactive),
Cc1cc(=O)oc2cc(OCC(=O)N3CCN(c4ccc(F)cc4)CC3)c(Cl)cc12,-18.3% (inactive),
O=S(=O)(NCCc1nnc2ccc(SCc3ccc(Cl)cc3Cl)nn12)c1ccccc1,-28.2% (inactive),
Cc1ccc(-c2nc3cccc(C)n3c2Nc2ccc3c(c2)OCCO3)cc1,,11.2 µM (active)
COc1ccccc1NC(=O)Cn1cnc2ccc(S(=O)(=O)N3CCC(C)CC3)cc2c1=O,-19.8% (inactive),
CSc1nc(-c2ccccc2Cl)nc2c1Cc1c(CO)cnc(C)c1O2,-27.5% (inactive),
CCn1c(-c2ccncc2)n[nH]c1=S,,10 µM (active)
CCOC(=O)c1cc2c(=O)n3ccccc3nc2n(CC2CCCO2)c1=NC(=O)c1ccc(C(C)(C)C)cc1 (centres undefined),7.85% (inactive),
COc1ccc(Cn2ccn(CC(=O)Nc3cc(C)ccc3C)c(=O)c2=O)cc1,-11.5% (inactive),
CCC(C(=O)Nc1cccc(-c2nc3cccnc3s2)c1C)c1ccccc1 (centres undefined),-18.5% (inactive),

SMILES,"activity change, negative = inhibition",Potency
Cc1ccccc1CSc1nnc(-c2cccnc2)n1N,-12.4% (inactive),
CCOc1ccc(C2C(C(=O)Nc3ccc(Cl)cc3)=C(C)Nc3nc(C(F)(F)F)nn32)cc1 (centres undefined),-9.21% (inactive),
COc1ccc(N2CCN(C(=O)CN3C(=O)COc4ccccc43)CC2)cc1,-15% (inactive),
O=C(c1ccco1)n1nc(-c2ccc(Cl)cc2)nc1NCc1ccccc1,3.78% (inactive),
C#CCOCCOCCOCCNc1nc(N2CCN(C(=O)C([C@@H](C)CC)n3cc(C(N)COC(=O)C(F)(F)F)nn3)CC2)nc(N2CCN(C(=O)[C@H](CCCCN)n3cc(C(N)CC(C)C)nn3)CC2)n1 (some centres undefined),,56.2 µM (active)
Fc1ccc(-c2ccc(CNCc3ccccn3)o2)cc1Cl,,63.1 µM (active)
CC(=O)N1CCN(C(=O)c2cc(-c3ccc(C)o3)nc3ccccc23)CC1,-10.9% (inactive),
CCOc1cc2[nH]c(=S)n(CCCN3CCCC3=O)c(=O)c2cc1OCC,,22.4 µM (active)
COc1cc(COCC(O)CN2CCN(Cc3ccc4c(c3)OCO4)CC2)cc(OC)c1OC (centres undefined),-14.8% (inactive),
COc1ccccc1Nc1nc(N)nc(CN(C)C2CCCCC2)n1,,15.8 µM (active)
O=C(CN1CCN(c2ccccn2)CC1)Nc1ccc(Br)cc1,-34.8% (inactive),
CCOC(=O)C1(CCOc2ccccc2)CCN(Cc2cc(OC)cc(OC)c2)CC1,-11.6% (inactive),
COc1cccc(Cn2c(SCc3ccc(C(=O)N4CCCCC4)cc3)nc3ccncc32)c1,-19.1% (inactive),
COc1ccc(CC(=O)Nc2nc3n(n2)C(c2ccccc2)CC(=O)N3)cc1OC (centres undefined),-22.9% (inactive),
Cc1ccc2nc(N3CCN(c4cccc(Cl)c4)CC3)c3nnnn3c2c1,15.9% (inactive),
CC(CNC(=O)Cn1cnc2c(OCc3ccccc3)ncnc21)c1ccccc1 (centres undefined),-17.3% (inactive),
O=C(CCc1ccccc1)NCc1ccc2c(c1)CCN2C(=O)c1ccccc1,3.33% (inactive),
CCc1cccc(NC(=O)c2cnc(N3CCOCC3)c3ccccc23)c1,0% (inactive),
COc1cc(C2C(C(=O)c3ccc(C)o3)=C(O)C(=O)N2CCc2ccccc2)ccc1O (centres undefined),,17.8 µM (active)
O=C(CSc1nnc(CNC(=O)c2ccccc2)n1-c1ccc(F)cc1)Nc1ccccc1F,-0.673% (inactive),
COc1cccc(-c2nn(-c3ccccc3)cc2/C=C(\C#N)C(=O)NCCCn2ccnc2)c1,,44.7 µM (active)
Cc1cccc(NC(=S)NCCc2ccc(Cl)cc2)c1C,-20.7% (inactive),
CC1CC(C)CN(CCOc2cccc3ccccc23)C1 (centres undefined),-25.8% (inactive),
COc1ccc(-n2c(C)cc(C(=O)COC(=O)c3cc(OC)c(OC)cc3NC(=O)c3cccs3)c2C)cc1,-16.8% (inactive),
O=C(O)c1ccc(-n2nc(-c3ccccc3)c3ccccc3c2=O)cc1,-7.69% (inactive),
CCN(CC)S(=O)(=O)c1ccc(C(=O)N=c2sc3cccc(OC)c3n2C)cc1,7.09% (inactive),

SMILES,"activity change, negative = inhibition",Potency
C/C=C/c1ccc(OCC(O)CN2CCCCCCC2)c(OC)c1 (centres undefined),,3.16 µM (active)
CCC1CCCCN1C(=S)Nc1ccc(S(=O)(=O)Nc2ncccn2)cc1 (centres undefined),,100 µM (active)
CC(=O)Nc1ccc(S(=O)(=O)Nc2ccc(N3CCCCC3)cc2)cc1,,20 µM (active)
O=C(Nc1cccc(Cl)c1)c1csnn1,-22.8% (inactive),
COc1ccccc1C(=O)Nc1ccc(Nc2ccccc2)cc1,3.79% (inactive),
COc1cc(N2C(=O)CSC2=S)cc(OC)c1OC,-5.37% (inactive),
Cc1cccc(NC(=O)N2CCN(C)c3ncccc32)c1C,-19.5% (inactive),
CCOc1cc(CO)ccc1OCC(=O)N1CCCCC1,-14% (inactive),
COC(=O)c1cc(S(=O)(=O)N2CCN(c3cc(Cl)ccc3C)CC2)c[nH]1,-12.8% (inactive),
Cc1cccc(C)c1NC(=O)CNC(=O)C1CCCC1,-12.8% (inactive),
Cc1ccc2[nH]c(C)c(CCNC(=O)NC3CCCCC3)c2c1,-4.56% (inactive),
CCn1c(C(=O)Nc2cc(Cl)ccc2C)cc2sc(Cl)cc21,4.73% (inactive),
COc1ccc(CCNC(=O)COC(=O)C2CC2C)cc1 (centres undefined),7.09% (inactive),
Nc1nc(SCc2ccc([N+](=O)[O-])cc2)c2ncn(C3OC(CO)C(O)C3O)c2n1 (centres undefined),-18.2% (inactive),
O=C(Nc1ccc2nc(SCC(=O)N3CCCc4ccccc43)sc2c1)c1ccc(F)cc1,-17.2% (inactive),
CCCNC(=O)c1ccc2c(c1)ncn2-c1ccc(C)cc1C,-20.8% (inactive),
CN1C2CCC1CC(NC(=O)c1ccc([N+](=O)[O-])cc1)C2 (centres undefined),-6.06% (inactive),
CCc1nn(CC(=O)N2CCN(c3cccc(C(F)(F)F)c3)CC2)c(=O)c2cc3occc3n12,-7.05% (inactive),
Cn1cnnc1SCC(=O)Nc1ccc(N2CCOCC2)cc1,-6.09% (inactive),
COc1c(Cl)cc(Cl)cc1C(=O)Nc1cccc2cccnc12,-11.9% (inactive),
Cc1ccc(Cn2c(CNC(=O)Cc3cccc(C)c3)nc3cccnc32)cc1,-3.23% (inactive),
Cc1ccc(NC(=O)CN2C(=O)CC(C)Sc3ccccc32)c(C)c1 (centres undefined),-13.1% (inactive),
CC(=O)N1c2ccc(S(=O)(=O)N3CCCCCC3)cc2CC1C(=O)NCc1ccccc1C (centres undefined),-4.97% (inactive),
Cc1ccc(CN2C(=O)SC(Nc3ccccc3)C2=O)cc1 (centres undefined),14.8% (inactive),
COc1ccc(-c2cc(=O)oc3cc(OCC(=O)N[C@@H](Cc4c[nH]c5ccccc45)C(=O)O)ccc23)cc1,-31.3% (inactive),
Cc1c(CN2CCC(CO)(CCOc3ccccc3)CC2)[nH]c2ccc(Cl)cc12,,50.1 µM (active)
